Laboratory results as given in the supplement of paper PMC7366291.
Where a name gives a salt, the structure may show the parent alone. ± gives the standard deviation of the averaged measurements.

test system: Danio rerio Tg(wt1b:EGFP) embryo, pronephros; assay: glomerular width (mean of left and right), fold change vs DMSO control; higher = wider glomerulus; conditions: 25 µM; exposure: 24-48 hpf
Outline: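 Features are reported as fold changes against the mean of same-day DMSO-treated embryos. Before that, values more than 2 SD away from the feature mean were excluded. The embryos, dechorionated Tg(wt1b:EGFP) zebrafish, had been exposed from 24 to 48 hpf at 28.5°C to 25 μM compound in 0.5% DMSO in HEPES-buffered E3 with 0.003% PTU, and distances and angles came from 16 manually set points on maximum projections of dorsal pronephros images in Fiji.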

Q: How did the glomerular width turn out when C[C@]12CC[C@H]3[C@@H](CCC4=CC(=O)CC[C@@H]43)[C@@H]1CC[C@@H]2O [Nandrolone] was run?
A: 0.8978 ± 0.0049

Q: With CC[N+]1(C)CCCC(OC(=O)C(O)(c2ccccc2)c2ccccc2)C1 (stereo not given) [Pipenzolate bromide] as the compound, how does the glomerular width read?
A: 1.051 ± 0.0016

Q: C[C@]12CC[C@@H]3c4ccc(OC(=O)N(CCCl)CCCl)cc4CC[C@H]3[C@@H]1CC[C@@H]2O [Estramustine] was tested. Which glomerular width did it give?
A: 0.792 ± 0.018

Q: How did the glomerular width turn out when CCCN1C[C@H](CSC)C[C@@H]2c3cccc4[nH]cc(c34)C[C@H]21 [Pergolide mesylate] was run?
A: 1.01 ± 0.019

Q: Which glomerular width does the source give for NCCCNCCSP(=O)(O)O [Amifostine] here?
A: 1.04 ± 0.037

Q: For CC[C@@H](C(N)=O)N1CCCC1=O [Levetiracetam], which glomerular width is on record?
A: 1.04 ± 0.041

Q: With C[C@]12CC[C@@H](O)C[C@H]1CC[C@@H]1[C@@H]2CC[C@]2(C)C(=O)CC[C@@H]12 [3-alpha-Hydroxy-5-beta-androstan-17-one] as the compound, how does the glomerular width read?
A: 0.982 ± 0.066

Q: Which glomerular width does the source give for C[C@@H]1C[C@@H]([C@H](O)CC2CC(=O)NC(=O)C2)C(=O)[C@@H](C)C1 [Cycloheximide] here?
A: 0.604 ± 0.14

Q: With CC(=O)NC1CCSC1=O (racemic) [N-Acetyl-DL-homocysteine Thiolactone] as the compound, how does the glomerular width read?
A: 1.07 ± 0.041

Q: Which glomerular width does the source give for CC(C)(C)NCC(O)c1cc(Cl)c(N)c(Cl)c1 (stereo not given) [Clenbuterol hydrochloride] here?
A: 1.08 ± 0.032

Q: How did the glomerular width turn out when NCC(O)c1ccc(O)cc1 (racemic) [(+,-)-Octopamine hydrochloride] was run?
A: 0.94 ± 0.042

Q: With C=C(C)[C@@H]1[C@H]2OC(=O)[C@@H]1[C@]1(O)C[C@H]3O[C@]34C(=O)O[C@H]2[C@]14C [Picrotoxinin] as the compound, how does the glomerular width read?
A: 0.973 ± 0.011

Q: For C[N+]12CCC(CC1)C(OC(=O)C(O)(c1ccccc1)c1ccccc1)C2 (stereo not given) [Clidinium bromide], which glomerular width is on record?
A: 0.982 ± 0.1

Q: Which glomerular width does the source give for COc1ccc(CN2CCNCC2)c(OC)c1OC [Trimetazidine dihydrochloride] here?
A: 0.96 ± 0.014

Q: How did the glomerular width turn out when CN(C)C(=O)Oc1cc(OC(=O)N(C)C)cc(C(O)CNC(C)(C)C)c1 (stereo not given) [Bambuterol hydrochloride] was run?
A: 0.915 ± 0.035

Q: Which glomerular width does the source give for CC(C)C[C@H]1C(=O)N2CCC[C@H]2[C@]2(O)O[C@](NC(=O)[C@@H]3C=C4c5cccc6[nH]c(Br)c(c56)C[C@H]4N(C)C3)(C(C)C)C(=O)N12 [Bromocryptine mesylate] here?
A: 1.12 ± 0.012

Q: Which glomerular width does the source give for C#C[C@]1(O)CC[C@H]2[C@@H]3CCC4=CC(=O)CC[C@]4(C)[C@H]3CC[C@@]21C [Ethisterone] here?
A: 1.06 ± 0.071

Q: CC(=O)O[C@H]1C[C@H](O[C@H]2[C@@H](O)C[C@H](O[C@H]3[C@@H](O)C[C@H](O[C@H]4CC[C@@]5(C)[C@H](CC[C@@H]6[C@@H]5C[C@@H](O)[C@]5(C)[C@@H](C7=CC(=O)OC7)CC[C@]65O)C4)O[C@@H]3C)O[C@@H]2C)O[C@H](C)[C@H]1O[C@@H]1O[C@H](CO)[C@@H](O)[C@H](O)[C@H]1O [Lanatoside C] was tested. Which glomerular width did it give?
A: 0.929 ± 0.065

Q: With CN(C)C(=O)Oc1ccc[n+](C)c1 [Pyridostigmine iodide] as the compound, how does the glomerular width read?
A: 0.982 ± 0.096

Q: O=c1[nH]oc2c1CCNC2 [THIP Hydrochloride] was tested. Which glomerular width did it give?
A: 1.08 ± 0.012

Q: For S=C(NC1CCCCC1)N1CCC(c2cnc[nH]2)CC1 [Thioperamide maleate], which glomerular width is on record?
A: 0.974 ± 0.011

Q: Which glomerular width does the source give for CC[C@@H](CO)NC(=O)[C@@H]1C=C2c3cccc4[nH]cc(c34)C[C@H]2N(C)C1 [Methylergometrine maleate] here?
A: 0.927 ± 0.056

Q: With C[C@]12Cc3c[nH]nc3C[C@@H]1CC[C@@H]1[C@@H]2CC[C@@]2(C)[C@H]1CC[C@]2(C)O [Stanozolol] as the compound, how does the glomerular width read?
A: 1.03 ± 0.076

Q: Which glomerular width does the source give for COc1ccc(OC)c(C(O)C(C)N)c1 (stereo not given) [Methoxamine hydrochloride] here?
A: 0.9725 ± 0.0077

Q: For CC(NC(C)(C)C)C(=O)c1cccc(Cl)c1 (stereo not given) [Bupropion hydrochloride], which glomerular width is on record?
A: 1.026 ± 0.0015

Q: C(#CCN1CCCC1)CN1CCCC1 [Tremorine dihydrochloride] was tested. Which glomerular width did it give?
A: 0.9472 ± 0.008

Q: For NCCc1c[nH]c2ccc(O)cc12 [Serotonin hydrochloride], which glomerular width is on record?
A: 0.902 ± 0.038

Q: With COc1cccc(C2(O)CCCCC2CN(C)C)c1 (stereo not given) [Tramadol hydrochloride] as the compound, how does the glomerular width read?
A: 0.989 ± 0.021

Q: Which glomerular width does the source give for NC(=O)CN1CCCC1=O [Piracetam] here?
A: 1.08 ± 0.032

Q: For COc1cc2c(c(OC)c1OC)-c1ccc(OC)c(=O)cc1[C@@H](NC(C)=O)CC2 [Colchicine], which glomerular width is on record?
A: 0.827 ± 0.047

Q: How did the glomerular width turn out when C[C@]12CCC(=O)C=C1C=C[C@@H]1[C@@H]2CC[C@@]2(C)[C@H]1CC[C@@]2(O)CCC(=O)O [Canrenoic acid potassium salt] was run?
A: 1.03 ± 0.033

Q: How did the glomerular width turn out when NCC1(CC(=O)O)CCCCC1 [Gabapentin] was run?
A: 0.9761 ± 0.0014

Q: How did the glomerular width turn out when CN1[C@@H]2CC[C@H]1C[C@@H](OC1c3ccccc3CCc3ccccc31)C2 [Deptropine citrate] was run?
A: 0.947 ± 0.035

Q: For CC(Cc1ccc(O)cc1)NCC(O)c1cc(O)cc(O)c1 (stereo not given) [Fenoterol hydrobromide], which glomerular width is on record?
A: 1.051 ± 0.0075

Q: For c1ccc2nc(N3CCNCC3)ccc2c1 [Quipazine dimaleate salt], which glomerular width is on record?
A: 1.01 ± 0.04
